Source: PubChem BioAssay AID1159580 (chemical genetic matrix, 2015)
The campaign covered roughly 5,500 compounds. About 2,000 (36%) were called active. Another 18% or so got no clear call; they are omitted. Rule as the data show it: active = normalized growth mostly below about 0.91 (no sharp cut-off); inconclusive = no clear call, values can overlap the other calls; inactive = mostly above about 0.92. This is one part of the list.

Assay: chemical genetic growth profiling, strain panel (AID 1159580);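 also: tested at 20 µM; growth read once vehicle control cultures reached saturation at 30 °C; 1 = growth at the plate median or of vehicle wells; lower values mean less growth of the strain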
Conditions: S. cerevisiae deletion strains, growth OD

Measured: normalized growth

O=C(c1ccccc1)c1cc2c(cc1Br)OCCO2
inactive: locus YBR229C, strain ROT2, active compounds read low 0.953 | locus YDL134C, strain PPH21, active compounds read low 0.942 | locus YDR150W, strain NUM1, active compounds read low 0.927 | locus YHR087W, strain rtc3, active compounds read low 0.989 | locus YJR075W, strain HOC1, active compounds read low 0.93 | locus YLR058C, strain SHM2 (second series), active compounds read low 0.956 | locus YMR219W, strain ESC1, active compounds read low 0.952 | locus YMR263W, strain SAP30, active compounds read low 0.921 | locus YNL322C, strain KRE1, active compounds read low 0.955 | locus YPL055C, strain LGE1, active compounds read low 0.845
active: locus YAL013W, strain DEP1, active compounds read low 0.908 | locus YDL101C, strain DUN1, active compounds read low 0.897 | locus YEL061C, strain CIN8, active compounds read low 0.904 | locus YGR078C, strain PAC10, active compounds read low 0.922 | locus YHR030C, strain SLT2, active compounds read low 0.304 | locus YJR043C, strain POL32, active compounds read low 0.906 | locus YKL190W, strain CNB1, active compounds read low 0.845 | locus YLR039C, strain RIC1, active compounds read low 0.486 | locus YLR085C, strain ARP6, active compounds read low 0.419 | locus YLR262C, strain YPT6, active compounds read low 0.524 | locus YML094W, strain GIM5, active compounds read low 0.852 | locus YNL153C, strain GIM3, active compounds read low 0.91 | locus YNL298W, strain CLA4 (second series), active compounds read low 0.7 | locus YNR030W, strain Alg12, active compounds read low 0.811 | locus YPL241C, strain CIN2, active compounds read low 0.823 | locus YPR135W, strain CTF4, active compounds read low 0.445
